# Experimental data: PubChem BioAssay AID430 (Sanford-Burnham Center for Chemical Genomics, 2006)
# Hit rate of the full screen: of about 63,000 compounds, about 1,100 (1.7%) were called active. The sample as a whole holds a higher share of actives than the screen did. Potency and affinity values are given separately. Values without a mark were called inactive. Rule as the data show it: active = cytotoxicity above about 50%; inactive = the rest.
# Assay: HPDE-C7 pancreatic duct cell viability loss – fluorescence, HTS (AID 430);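 also: cells exposed to compound for 48 hours before viability readout; 0% = vehicle and 100% = reference cytotoxic drug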
# Details: HPDE-C7 pancreatic duct cells viability, at 10 µM, stronger effect = higher value
row,Structure (SMILES),cytotoxicity
1,CCOc1ccc(C2=Nn3c(nnc3-c3ccccc3OC)SC2)cc1,63.4% (active)
2,COc1ccc(S(=O)(=O)Nc2cc(C)ccc2OC)cc1C,1.8%
3,COc1ccc(C(C)=O)cc1COC(=O)c1ccc(S(=O)(=O)N2CCOCC2)cc1,21%
4,Cc1cc(C)nc(SCc2nnc(SCc3ccccc3Cl)o2)n1,-4.7%
5,Cc1ccnc(SCC(=O)Nc2oc(-c3ccccc3)c(-c3ccccc3)c2C#N)n1,24.1%
6,CCCCNC(=O)NCC(=O)Nc1ccc(F)c(F)c1,-4%
7,CNc1oc(-c2ccccc2Cl)nc1C#N,-3.8%
8,COc1ccccc1C1C=C(c2ccccc2)Nc2nnnn21 (configuration not stated),29.6%
9,NC1=NC(c2cn(-c3ccccc3)nc2-c2cccs2)n2c(nc3ccccc32)N1 (configuration not stated),54.9% (active)
10,Cc1ccc(SCCC(=O)NCC2CCCO2)cc1 (configuration not stated),-5.9%
11,Cc1ccc(NC(=O)Cn2c(C)cc(C)c(C#N)c2=O)c(Cl)c1,-6.5%
12,COc1cccc(C2=NOC(C(=O)NCc3ccccn3)C2)c1 (configuration not stated),-11.7%
13,COc1ccc(CNC(=O)C2CC(c3ccc(OC)cc3)=NO2)cc1 (configuration not stated),17.5%
14,COc1ccc(NC(=O)CSc2nnc(CNC(=O)c3ccco3)o2)c(OC)c1,-0.9%
15,CC(C)c1nnc(NC(=O)CCC(=O)Nc2ccc(F)cc2)s1,6.6%
16,Cc1ccccc1Cn1ccc(NC(=O)c2cc3nc(-c4ccco4)cc(C(F)(F)F)n3n2)n1,53% (active)
17,O=C(Nc1ccc(Cl)cc1)NC1CCCC1Cc1ccco1 (configuration not stated),55% (active)
18,O=C1CC(N2CCN(c3ccc(F)cc3)CC2)C(=O)N1Cc1cccs1 (configuration not stated),-1.7%
19,c1ccc(-n2c(-c3ccncc3)nnc2-c2ccco2)cc1,-33.8%
20,O=C(O)c1ccc(COc2ccc(CO)cc2Cl)cc1,-12.9%
21,O=C(Nc1ccccc1N1CCN(C(=O)c2ccccc2)CC1)c1cc2ccccc2o1,-8.3%

row,Structure (SMILES),cytotoxicity
1,O=C(Nc1cnn(Cc2ccccc2)c1)c1cc2nc(-c3ccco3)cc(C(F)(F)F)n2n1,6%
2,Cc1noc(C)c1COC(=O)CCN1c2ccccc2Sc2ccccc21,-8%
3,Clc1ccccc1-c1nnn(Cc2ccc(-c3nn[nH]n3)cc2)n1,-10.8%
4,COc1ccc(N2CCN(c3nc4c(c(=O)[nH]c(=O)n4C)n3CCCc3ccccc3)CC2)cc1,-7.6%
5,CCOc1ccc2noc3c2c1C(=O)c1ccccc1-3,29.3%
6,CCOc1cc(C#N)c(NC(=O)c2ccnn2C)cc1OCC,23.5%
7,CC1(C)Cc2c(sc3c2c(=N)n(Cc2ccco2)c(=O)n3Cc2ccc(F)cc2)CO1,5.6%
8,Cc1ccc2nc(NC3=NCN(Cc4ccc5c(c4)OCO5)CN3)nc(C)c2c1,8.3%
9,CSCC[C@@H](Nc1nc(-c2ccccc2)nc2c1oc1ccccc12)C(=O)O,7.2%
10,Cc1cc(C)n(-c2nnc(C)n2/N=C/c2ccccc2OCc2ccccc2Cl)n1,34.5%
11,CCc1nnc(NC(=O)NCN2C(=O)C3C4C=CC(C4)C3C2=O)s1 (configuration not stated),3%
12,O=C1c2ccccc2C(=O)N1CCSc1nnc(-c2ccco2)n1Cc1ccccc1,4.3%
13,COc1ccc(C(CC(=O)O)NC(=O)c2ccco2)cc1OC (configuration not stated),-6.5%
14,CCCCCC(=O)N1CCN(c2ccc(C(C)=O)cc2F)CC1,-3.3%
15,CCc1cccc(Nc2cc(C)nc3ncnn23)c1,-0.8%
16,COCCNc1ncnc2c1cnn2-c1ccc(Cl)cc1,4.6%
17,CC(C)(C)c1ccccc1OCC(=O)NCCC(=O)O,-12.2%
18,COc1ccc(OC)c(NC(=O)CCN2CCN(Cc3ccccc3)CC2)c1,0.1%
19,O=c1oc2cc(O)ccc2c2oc3cc(O)ccc3c12,9.7%
20,COc1ccccc1-n1cnc2cc(NC(C)=O)ccc21,-8.6%
21,CC(C)Sc1nc(NCc2ccco2)c2c3c(sc2n1)COC(C)(C)C3,83.4% (active)

row,Structure (SMILES),cytotoxicity
1,Clc1ccc(OCc2nc(-c3ccccn3)n[nH]2)cc1,42.3%
2,Clc1ccc2oc(-c3ccccc3)nc2c1,-4.4%
3,Oc1ccc(-c2nc(-c3ccc(O)c(O)c3)cs2)cc1,73.5% (active)
4,O=C(CSc1ccc2nnc(-c3ccccc3)n2n1)N1CCN(c2ccccc2)CC1,-3.5%
5,CCn1c(SC/C=C/c2ccccc2)nnc1-c1cnccn1,-18.9%
6,c1ccc(Nc2nc(N3CCCCC3)nc(N3CCNCC3)n2)cc1,71.8% (active)
7,COCCNC(=O)CSc1nc2cc(OC)c(OC)cc2c(=O)n1Cc1ccco1,-1.3%
8,CCOC(=O)c1ccc(NC(=O)CN2CCc3ccccc3C2)cc1,57.6% (active)
9,Cc1nc(NC2=NCN(Cc3ccc4c(c3)OCO4)CN2)nc2ccccc12,2.1%
10,Cc1nnc(SCc2ccccc2Cl)n1CC1CCCO1 (configuration not stated),-11.9%
11,O=C(O)c1oc2ccccc2c1-n1cccc1,9.5%
12,CCSc1nsc(SCC)c1C(N)=O,-6.7%
13,Cc1ccc2cc(CN(Cc3ccccc3)Cc3nnnn3C3CCCC3)c(=O)[nH]c2c1,53.3% (active)
14,CCCCCN=Cc1c(C)[nH]n(-c2nc3ccccc3s2)c1=O,1.2%
15,CN(C)c1ccc2c(c1)OC(N)=C(C#N)C2c1cccc(F)c1 (configuration not stated),62.6% (active)
16,CCC(=O)Nc1nnc(SCC(=O)Nc2ccc(F)cc2)s1,2.1%
17,Cc1cccc(OCCc2nnc(N)s2)c1C,-15.8%
18,COc1ccc(OC)c(NC(=O)c2nnn(Cc3ccc(Br)cc3F)c2N)c1,18.8%
19,COC(=O)c1ccc2c(=O)n(Cc3ccc4c(c3)OCO4)c(SCC(=O)N3CCCC3)nc2c1,52.3% (active)
20,CCOc1ccc(C2C=C(c3ccc(C)cc3)Nc3nnnn32)cc1 (configuration not stated),-0.9%
